Results: PubChem BioAssay (Tox21)
Inconclusive results are not listed. Where a call stands in place of a potency, no number is given. Active and inactive are the calls of the source. Calls follow the shape of the dose curve; as a rule, active = well fitted activation curve with a large enough effect in the signal ratio in the repeat runs (not every such curve was filed as active); inconclusive = weak or mixed curves; inactive = flat fitted curve, though single readings scatter; the % refers to the signal ratio.

Assay: qHTS assay to identify small molecule agonists of H2AX (AID 1224845)
Details: CHO-K1 phospho-H2AX Ser139 HTRF, 3 h; series mostly up to 154 µM
Source text: National Center for Advancing Translational Sciences [NCATS]
NIH Chemical Genomics Center [NCGC]
U.S. Environmental Protection Agency [EPA]
National Institutes of Environmental Health Sciences [NIEHS]
National Toxicology Program [NTP]
U.S. Food and Drug Administration [FDA]
HTRF phospho-H2AX (Ser139) assay (Cisbio Bioassays, US) enables the quantitative detection of the histone variant H2AX when phosphorylated on serine 139. When double-stranded DNA breaks, either by ionizing radiation or endogenous physiological processes, H2AX becomes phosphorylated at Ser139. This phospho-Ser139 serves as a sensitive biomarker for the detection of such breaks, localizing the site of DNA repair. So, HTRF phospho-H2AX Ser139 is a pertinent assay to study genome stability, the cell cycle, DNA repair, and it serves as a biomarker for cancer, and to understand aging. Wild type CHO-K1 cells were used to identify the inducers of Phospho-H2AX Ser 139 from the Tox21 10K compound collections.
Tox21 Assay Protocol Summary:
The CHO-K1 cells suspended in culture medium containing 10% FBS were dispensed at 1000 cells/ 3 ul/well in 1536-well white wall/solid bottom plates (Greiner Bio-One North America, NC) using a Multidrop Combi (Thermo Fisher Scientific Inc., Waltham, MA). After the assay plates were incubated at 37C overnight, 23 nl of compounds at 15 concentrations (from 5-48 columns) or positive control (from 1 to 4 columns) were transferred to the assay plates using a Pintool station (Wako, San Diego, CA) into each well resulting in a final DMSO concentration of 0.76%. After 3hr incubation at 37C, 1 uL/well Supplemented Lysis buffer (diluted 100 fold blocking reagent in lysis buffer) (HTRF Phospho-H2A.X (S139) Assay kit from Cisbio US Inc., Bedford, MA) was added using a Flying Reagent Dispenser (FRD) (Aurora Discovery, CA). After 10sec spin at 1000 rpm in a plate centrifuge, the assay plates were incubated at room temperature for 30 min. Then followed by the addition of 1 uL/well detection buffer (containing a mixture of two antibodies, one labeled with cryptate, Anti pH2AX (S139)-K and another labeled with d2, Anti H2AX-d2) using FRD. After incubation at room temperature for 24 hr, the time resolved fluorescence at excitation 320 nm and emissions at 665 nm and 620 nm was measured using an Envision plate reader (PerkinElmer, Waltham, MA).

Structure (SMILES) | Potency
O=C(O)c1ccc(OCCCOc2ccc(C(=O)O)cc2)cc1 | inactive
CCOc1ccccc1O[C@H](c1ccccc1)[C@H]1CNCCO1 | inactive
COC(=O)[C@H]1[C@H]2C[C@@H]3c4[nH]c5cc(OC)ccc5c4CCN3C[C@H]2C[C@@H](OC(=O)/C=C/c2ccc(O)c(OC)c2)[C@@H]1OC | inactive
CC(CO)CO | inactive
NC1[C@H]2CN(c3nc4c(cc3F)c(=O)c(C(=O)O)cn4-c3ccc(F)cc3F)C[C@@H]12 (stereo not given in full) | inactive
COc1cc(C(=O)NCCCCCC(=O)O)cc(OC)c1OC | inactive
CCn1cc(C(=O)O)c(=O)c2cc(F)c(N3CCNCC3)cc21 | inactive
CCCCCCCCN | inactive
O=C(Cn1ccnc1[N+](=O)[O-])NCCO | inactive
CO[C@]1(NC(=O)CSC(F)F)C(=O)N2C(C(=O)O)=C(CSc3nnnn3CCO)CO[C@H]21 | inactive
C=Cc1ccc(S(=O)(=O)O)cc1 | inactive
CCOC(=O)/C=C/C(=O)OCC | inactive
CN(C)CCC=C1c2ccccc2C=Cc2ccccc21 | inactive
C=C1c2cccc(O)c2C(O)=C2C(=O)[C@]3(O)C(O)=C(C(N)=O)C(=O)[C@@H](N(C)C)[C@@H]3[C@@H](O)[C@H]12 | inactive
COc1ccccc1N1CCN(CCCCNC(=O)c2ccc(-c3ccc(C(C)=O)cc3)cc2)CC1 | inactive
O=C(O)CCCCCCCCCCCBr | inactive
CC1CC(C)C(=O)C1=O (stereo not given) | inactive
CN1CC(=O)N2[C@H](c3ccc4c(c3)OCO4)c3[nH]c4ccccc4c3C[C@@H]2C1=O | inactive
CCCCCC[C@@H](O)C/C=C\CCCCCCCC(=O)OCC(O)CO (stereo not given in full) | inactive
O=C1C(=O)c2ccccc2C(O)=C1C1CCC(c2ccc(Cl)cc2)CC1 (stereo not given) | inactive

Structure (SMILES) | Potency
CC1(C)[C@H](C(=O)O)N2C(=O)C[C@H]2S1(=O)=O | inactive
CC1=Nc2ccc3ccccc3c2C1(C)C | inactive
CCC=CC#N | inactive
C[C@@H](O)[C@H]1C(=O)N2C(C(=O)O)=C([C@H]3CCCO3)S[C@H]12 | inactive
Cc1cc(C)c(N)cc1C | inactive
C=C/C(C)=C/C/C=C(\C)CCC=C(C)C | inactive
CCCCN(CCCC)C(C(N)=O)c1ccc(OC)cc1 (stereo not given) | inactive
C=COCC(C)C | inactive
CCC(C)COC(=O)CC(C)C (stereo not given) | inactive
CC(=O)Nc1ccc(C)cc1C | inactive
O=C(CCCN1CC=C(n2c(=O)[nH]c3ccccc32)CC1)c1ccc(F)cc1 | inactive
CC(C)Nc1cccnc1N1CCN(C(=O)c2cc3cc(NS(C)(=O)=O)ccc3[nH]2)CC1 | inactive
C=CC(=O)[O-].C=CC(=O)[O-].[Zn+2] | inactive
CN1C(=O)N(c2ccccc2Br)Cc2cnc(Nc3ccc4c(c3)OCC(CO)O4)nc21 (stereo not given) | inactive
O=C(O)C[C@H](NC(=O)OCc1ccccc1)C(=O)O | inactive
CCC1CO1 (stereo not given) | inactive
C=C1C[C@@]23CC[C@H]4[C@@](C)(CCC[C@@]4(C)C(=O)O[C@@H]4O[C@H](CO)[C@@H](O)[C@H](O)[C@H]4O)[C@@H]2CC[C@]1(O[C@@H]1O[C@H](CO)[C@@H](O)[C@H](O[C@@H]2O[C@H](CO)[C@@H](O)[C@H](O)[C@H]2O)[C@H]1O[C@@H]1O[C@H](CO)[C@@H](O)[C@H](O)[C@H]1O)C3 | inactive
OC(CCN1CCCC1)(c1ccccc1)C1CCCCC1 (stereo not given) | inactive
CC/C=C1/OC(=O)c2ccccc21 | inactive
O=C=Nc1cccc(C(F)(F)F)c1 | inactive
